697 NFkB inh: inhibitors of the PMA/ionomycin-induced NF-kB reporter in 697 B cells; 697 B-cell NF-kB luciferase reporter, 16 h; inhibition, % at 4 µM; actives 0.33% (n = 330,000); AID 435022; in the data active = inhibition above about 35%
COUP-TFII inh: NR2F2 (human) inhibition, primary screen | P24468 | HEK293T NGFI-A luciferase reporter, luminescence | inhibition, % at 8.6 µM | actives 0.7% (n = 370,000);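 active = inhibition above a per-plate cutoff, mean inhibition of test wells between control levels plus 3 SD, cut at about 38% in these data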;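 also: cells cotransfected with COUP-TFII expression vector driving the NGFI-A reporter; 0% = median of COUP-TF2 test wells and 100% = reporter-only cells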
Target sequence (P24468 whole entry, looked up): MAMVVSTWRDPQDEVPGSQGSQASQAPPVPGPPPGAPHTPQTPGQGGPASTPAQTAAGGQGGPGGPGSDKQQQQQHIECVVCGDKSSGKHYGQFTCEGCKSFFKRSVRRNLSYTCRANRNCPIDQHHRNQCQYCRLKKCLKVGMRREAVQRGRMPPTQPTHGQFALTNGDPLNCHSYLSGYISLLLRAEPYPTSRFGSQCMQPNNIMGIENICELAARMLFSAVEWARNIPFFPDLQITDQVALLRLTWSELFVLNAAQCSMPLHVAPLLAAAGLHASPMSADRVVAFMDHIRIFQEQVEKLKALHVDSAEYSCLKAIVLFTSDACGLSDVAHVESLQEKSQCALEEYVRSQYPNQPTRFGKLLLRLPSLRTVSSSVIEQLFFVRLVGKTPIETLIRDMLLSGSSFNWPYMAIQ
H9c2 TAG inh: inhibitors of triacylglycerol accumulation; H9c2 cells, Nile Red lipid (TAG) fluorescence; cells loaded with 200 µM oleic acid; inhibition, % at 12.5 µM; actives 0.66% (n = 230,000); AID 651582;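 active = pattern-corrected inhibition of lipid staining of at least 50% with the nuclear-stain viability signal not falling by more than 50%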;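 also: 0% = DMSO wells and 100% = triacsin C control wells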
Jurkat NFkB inh: lowers PMA/ionomycin-induced NF-kB signal in Jurkat cells. actives 0.53% (n = 330,000). PMA/ionomycin-induced NF-kB luciferase reporter, luminescence. inhibition, % at 4 µM. AID 435003; in the data active = inhibition above about 50%
H9c2 protect: myocardial damage modulation in H9c2 cells; H9c2 cardiomyocytes, H2O2 injury protection, ATPLite, 2 h; protection from H2O2 cell death, % at 20 µM; actives 0.63% (n = 360,000); AID 588492;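 active = compounds giving at least 50% protection of heart cells from peroxide-induced death in the single-dose screen, raw or plate-pattern-corrected value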;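 also: 0% = DMSO wells with peroxide and 100% = DMSO wells without peroxide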
Gli-Sufu block: blocks Gli-Sufu signaling in a luciferase reporter; AID 588413; inhibition, % at 5 µM; actives 0.74% (n = 340,000); Sufu-KO-LIGHT fibroblasts, Gli luciferase reporter luminescence;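 active = inhibition above about 55%, limit read from the data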;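 also: 0% = DMSO-treated cells and 100% = wells with medium but no cells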
Jurkat NFkB conf: inhibitors of the PMA/ionomycin-induced NF-kB reporter in Jurkat cells, retest; shares compounds with Jurkat NFkB inh; Jurkat NF-kB luciferase, 16 h; inhibition, % at 4 µM; actives 27% (n = 2,700); AID 435020;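 active = inhibition reaching about 45% at 4 µM in either replicate, limit read from the data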;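 also: plate controls were PMA/ionomycin stimulated DMSO wells for no effect and unstimulated DMSO wells for full effect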
TAG conf: triacylglycerol accumulation inhibition, confirmation. actives 71% (n = 990). H9c2 lipid accumulation, Nile Red fluorescence; cells loaded with 200 µM oleic acid. inhibition, % at 12.5 µM. shares compounds with H9c2 TAG inh;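 active = mean inhibition across replicates of 40% or more; inactive = mean inhibition below 40%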;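 also: plate controls were DMSO only wells for no effect and Triacsin C treated wells for full effect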
* = called active by the depositor; . = not tested or not shown. Hits are enriched below; roughly 2.6% of the tested compounds scored in any of these assays.

SMILES	697 NFkB inh	COUP-TFII inh	H9c2 TAG inh	Jurkat NFkB inh	H9c2 protect	Gli-Sufu block	Jurkat NFkB conf	TAG conf
CCOC(=O)c1ccc(NC(=O)c2nc[nH]c2C(=O)NCCCCNC(=O)c2[nH]cnc2C(=O)Nc2ccc(C(=O)OCC)cc2)cc1	9.0	10.6	122.1*	67.2*	57.7*	27.0	22.8	85.9*
O=C(Nc1nccs1)c1ccc(S(=O)(=O)NCc2cccs2)cc1	2.5	14.0	.	-11.2	-8.4	-1.6	.	.
O=C(N/N=C/c1ccc2c(c1)OCO2)c1cccc(NC(=O)c2ccccc2Cl)c1	-17.9	-44.4	.	39.4	-1.1	-19.5	.	.
CC(=NCCc1c(C)[nH]c2ccc(OCc3ccccc3)cc12)C1=C(O)CC(c2ccccc2)CC1=O (stereo not drawn)	-31.9	21.4	8.5	7.2	-0.8	10.1	.	.
O=C(N/N=C/c1ccc2c(c1)OCO2)c1cc(-c2ccncc2)nc2ccccc12	-36.3	-9.2	53.7*	57.3*	6.2	11.2	2.7	66.9*
COc1cc(C2=NOC(C(=O)NCc3cccs3)C2)cc(OC)c1OC (stereo not drawn)	-66.7	3.9	52.2*	50.3*	-7.3	2.7	36.1	62.6*
Brc1ccc(-c2csc3[n+]2CCCCC3)cc1	-11.0	0.1	3.9	-9.5	-9.2	24.8	.	.
CCCC(=O)Nc1nc2ccc(NC(=O)c3ccccc3F)cc2s1	-76.3	-4.8	52.2*	59.7*	25.8	-38.0	27.1	81.5*
Cc1onc(-c2ccccc2)c1C(=O)Nc1cc(C(F)(F)F)ccc1N1CCOCC1	-52.3	-10.9	52.4*	56.2*	-6.2	13.3	28.6	61.8*
CCOC(=O)c1[nH]c(C)c(C(=O)Nc2ccccc2C)c1C	-59.6	2.1	54.4*	52.7*	-7.1	-13.0	38.5	58.8*
O=C(NCC1CCN(C(=O)C(=O)c2cc3ccccc3o2)CC1)c1ccc2c(c1)OCC2	.	-11.9	.	.	.	.	.	.
CC(=O)O[C@H]1C(=O)[C@]2(C)[C@H]([C@H](OC(=O)c3ccccc3)[C@]3(O)C[C@H](OC(=O)[C@H](O)[C@@H](NC(=O)c4ccccc4)c4ccccc4)C(C)=C1C3(C)C)[C@]1(OC(C)=O)CO[C@@H]1C[C@@H]2O	-18.5	-27.9	54.1*	70.9*	-6.9	42.9	64.8*	57.0*
CCCCCC[C@H](CC)CN(C(=O)Oc1ccccc1)c1ccccc1	.	6.7	.	.	.	.	.	.
COc1ccc(S(=O)(=O)NCc2ccc(C(=O)N3CCN(Cc4ccccc4)CC3)cc2)cc1	-34.1	18.0	.	9.3	-0.7	4.6	.	.
CCOC(=O)[C@@]12CCCC=C1N(CCc1ccc(Cl)cc1)C(=O)[C@H]2CC(=O)NCC1CCCCC1	.	-4.8	.	.	.	.	.	.
C=CCOC(=O)Nc1snnc1C	2.3	15.8	-2.9	-1.9	7.7	-8.0	.	.
Cc1ccc(-n2nnc(-c3cccnc3Cl)n2)cc1	-227.5	-66.6	-6.4	-172.7	-28.8	-124.2	-86.2	.
O=c1[nH]c2c(c(=O)[nH]1)CCCCCC2	.	1.6	-0.9	.	-5.8	0.5	.	.
CCN1CCN(Cc2ccc(NC(=O)c3ccc(C)c(NC(=O)C(=O)c4c[nH]c5ccccc45)c3)cc2C(F)(F)F)CC1	0.3	26.7	77.2*	95.3*	-29.1	26.9	23.6	79.1*
CCOCCOC(=O)c1[nH]c2c(c1C)C(=O)CC(c1ccc(N(C)C)cc1)C2 (stereo not drawn)	0.1	7.2	47.2	11.4	-20.5	-8.8	.	.
COC(=O)/C=C/c1ccccc1S(=O)(=O)N(Cc1ccccc1)Cc1ccco1	-90.1	-4.5	53.8*	55.9*	-4.2	8.9	7.2	47.6*
Cc1ccc(NC(=O)c2nc[nH]c2C(=O)NCCCCNC(=O)c2[nH]cnc2C(=O)Nc2ccc(C)cc2)cc1	25.4	11.6	66.0*	50.1*	32.9	3.9	17.4	86.4*
COc1ccc(S(=O)(=O)N2N=C(C)Oc3ccccc3C2=O)cc1	-28.0	8.0	63.4*	53.0*	6.7	-3.2	44.4	53.6*
COC(CNC(=O)[C@H](Cc1c[nH]c2ccccc12)NC1(C(=O)NC(c2ccccc2)c2ccccc2)CCCCC1)OC	.	13.1	.	.	.	.	.	.
O=C(N/N=C/c1ccc[nH]1)c1ccccc1OCc1ccc(F)cc1	20.9	4.0	4.7	-2.2	6.0	-11.3	.	.
SMILES	697 NFkB inh	COUP-TFII inh	H9c2 TAG inh	Jurkat NFkB inh	H9c2 protect	Gli-Sufu block	Jurkat NFkB conf	TAG conf
Cc1ccc(/C=N/NC(=O)c2cc(-c3cccnc3)nc3ccccc23)cc1	-14.5	-5.6	56.7*	62.8*	-2.8	-3.5	11.6	48.7*
CSC1=NC(C(Cl)(Cl)Cl)N=C(c2ccc(C)cc2)N1 (stereo not drawn)	-4.6	-4.3	56.0*	70.2*	-7.7	1.6	44.0	50.0*
COc1cc(C(=O)N2CCN(c3cc(Cl)ccc3Cl)CC2)cc(OC)c1OC	-81.6	-0.8	54.3*	60.0*	3.0	24.2	49.8*	64.8*
O=C(COc1ccccc1-c1ccccc1)N/N=C/c1cccc2ccccc12	21.9	-8.1	63.2*	55.6*	-18.3	43.6	50.7*	36.0
CCC(=NCCc1c(C)[nH]c2ccc(OC(F)(F)F)cc12)C1=C(O)CC(c2ccccc2)CC1=O (stereo not drawn)	-28.3	4.3	51.2*	67.0*	-11.2	4.2	16.5	72.0*
CC(=O)N1CCc2c1cccc2S(=O)(=O)NC(CC(C)C)C(=O)Nc1ccc(Cl)c(Cl)c1 (stereo not drawn)	.	-10.6	.	.	.	.	.	.
CSCCC(NS(=O)(=O)c1ccc(Cl)cc1)C(=O)OCC(=O)NC1CC1 (stereo not drawn)	-25.2	4.4	-9.8	-0.4	1.7	31.6	.	.
CCCCC(=NCCc1c(C)[nH]c2ccc(OC)cc12)C1=C(O)CC(c2ccccc2)CC1=O (stereo not drawn)	-55.5	11.4	61.2*	69.0*	4.8	23.4	13.4	65.7*
Cc1cc(NC(=O)c2cc(-c3ccncc3)nc3c(C)cccc23)no1	-26.2	7.6	64.4*	51.6*	11.7	-0.2	23.1	66.2*
CCOc1ccc(C(=O)NC(=S)Nc2cccc(S(=O)(=O)NC3=NCCC3)c2)cc1	5.1	-12.8	51.3*	59.6*	-4.0	-0.9	34.5	57.2*
O=C(CCc1ccccc1)N[C@H]1[C@H](OC(=O)c2cnccn2)CCC[C@]12C(=O)N(Cc1ccccc1)c1ccccc12	.	5.4	.	.	.	.	.	.
CN(C)c1ccc(-c2nc3ncc(Cl)cc3[nH]2)cc1	.	34.8	.	.	.	.	.	.
CCN(C)c1nc(C)nc2c1nnn2Cc1ccccc1	.	12.0	.	.	.	.	.	.
Cc1ccc(C(=O)c2ccc(O)cc2)cc1C	-19.3	0.8	-6.5	-11.4	-0.9	-24.7	.	.

Source: PubChem BioAssay
